# According to the supplement of paper PMC10849652:
# Targets with a hit are over-represented here; the source holds about 8,800 in all. About 0.5% of all pairs of compound and target were hits. Values without a mark were called inactive.
# Experiments:
# Experiment in all cases: log2 fold change, soluble protein after heating vs DMSO (PISA); higher = thermal stabilisation; K562 lysate, 10 uM; active = over 0.2 and 3.5 SD of the protein, either way, in both replicates (recomputed)
# [1] = compound: CCCS(=O)(=O)Nc1ccc(F)c(C(=O)c2c[nH]c3ncc(-c4ccc(Cl)cc4)cc23)c1F [vemurafenib]
# In short: (§1)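 Soluble protein was defined as the supernatant remaining after 21,000xg for 90 min, following pooling of heated aliquots and adjustment to 0.5% NP-40 at 4°C. Before that, crude K562 extract at 1 mg/mL protein in PBS pH 7.4 with 1 mM MgCl2 was treated with 10 μM compound for 30 min and heated for 3 min across 48°C-58°C. Quantification used TMTpro 16plex LC-MS/MS with channel sums equalised, and values are log-two fold changes in thermal stability relative to solvent controls from duplicates.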
# [2] = compound: CCCS(=O)(=O)Nc1ccc(F)c(C(=O)c2c[nH]c3ncc(Cl)cc23)c1F
# In short: as §1
# [3] = compound: CCN(CCCOc1ccc2c(Nc3cc(CC(=O)Nc4cccc(F)c4)[nH]n3)ncnc2c1)CCOP(=O)(O)O [barasertib]
# In short: as §1
# [4] = compound: CC[C@@H]1C(=O)N(C)c2cnc(Nc3ccc(C(=O)NC4CCN(C)CC4)cc3OC)nc2N1C1CCCC1
# In short: as §1
# [5] = compound: CC[C@@H]1C(=O)N(C)c2cnc(Nc3ccc(C(=O)N[C@H]4CC[C@H](N5CCN(CC6CC6)CC5)CC4)cc3OC)nc2N1C(C)C [volasertib]
# In short: as §1
# [6] = compound: CCn1c(C(=O)N(C2CC2)C2CC2)cc2c3c(ncn3C)c(Nc3cc(C)n(C)n3)nc21
# In short: as §1
# [7] = compound: CCn1cc(-c2ccnc3[nH]c(-c4cccc(CN(C)C)c4)cc23)c(-c2ccc(NC(=O)N(C)C)cc2)n1
# In short: as §1
# [8] = compound: CN1CCC(CNc2ccc3ncc(-c4cccc(OC(F)(F)F)c4)n3n2)CC1
# In short: as §1
# [9] = compound: CN1CCN(CCOc2cc(OC3CCOCC3)c3c(Nc4c(Cl)ccc5c4OCO5)ncnc3c2)CC1 [saracatinib]
# In short: as §1
# [10] = compound: CN1CCN(c2nc(C3=C(c4c[nH]c5ccccc45)C(=O)NC3=O)c3ccccc3n2)CC1 [sotrastaurin]
# In short: as §1
# [11] = compound: CN1CC[C@H](c2c(O)cc(O)c3c(=O)cc(-c4ccccc4Cl)oc23)[C@H](O)C1 [alvocidib]
# In short: as §1
# [12] = compound: CN1CCc2c(c3ccccc3n2Cc2ccc(C(=O)NO)cc2)C1 [Tubastatin A]
# In short: as §1
# [13] = compound: CNC(=O)C1=CC=CC=C1NC2=NC(=NC=C2Cl)NC3=C(C=C(C=C3)N4CCOCC4)OC
# In short: as §1
# [14] = compound: CNC(=O)c1ccc(Nc2ncc(C(F)(F)F)c(NCc3nccnc3N(C)S(C)(=O)=O)n2)cc1 [defactinib]
# In short: as §1
# [15] = compound: CNc1nc(-c2ccc3c(N)n[nH]c3c2)cc(N2C[C@@H](C(=O)NC3CCCCC3)CC[C@H]2C)n1
# In short: as §1
# [16] = compound: COC(=O)N[C@@H](C)CNc1nccc(-c2cn(C(C)C)nc2-c2cc(Cl)cc(NS(C)(=O)=O)c2F)n1 [encorafenib]
# In short: as §1
# [17] = compound: COC(=O)[C@H](CCSC)NC(=O)C1=C(C=C(C=C1)NC[C@H](CS)N)C2=CC=CC=C2
# In short: as §1
# [18] = compound: COc1cc(Nc2ncc3c(n2)-c2ccc(Cl)cc2C(c2c(F)cccc2OC)=NC3)ccc1C(=O)O [alisertib]
# In short: as §1
# [19] = compound: COc1cc2nc(-c3cc(F)ccc3O)nc(N[C@@H]3CNC[C@H]3C(C)(C)O)c2cc1OC
# In short: as §1
# [20] = compound: COc1cc2ncnc(Nc3ccc(F)c(Cl)c3)c2cc1OCCCN1CCOCC1 [gefitinib]
# In short: as §1
# Chain of UniProt Q9ULU4 (Q9ULU4 whole entry, looked up): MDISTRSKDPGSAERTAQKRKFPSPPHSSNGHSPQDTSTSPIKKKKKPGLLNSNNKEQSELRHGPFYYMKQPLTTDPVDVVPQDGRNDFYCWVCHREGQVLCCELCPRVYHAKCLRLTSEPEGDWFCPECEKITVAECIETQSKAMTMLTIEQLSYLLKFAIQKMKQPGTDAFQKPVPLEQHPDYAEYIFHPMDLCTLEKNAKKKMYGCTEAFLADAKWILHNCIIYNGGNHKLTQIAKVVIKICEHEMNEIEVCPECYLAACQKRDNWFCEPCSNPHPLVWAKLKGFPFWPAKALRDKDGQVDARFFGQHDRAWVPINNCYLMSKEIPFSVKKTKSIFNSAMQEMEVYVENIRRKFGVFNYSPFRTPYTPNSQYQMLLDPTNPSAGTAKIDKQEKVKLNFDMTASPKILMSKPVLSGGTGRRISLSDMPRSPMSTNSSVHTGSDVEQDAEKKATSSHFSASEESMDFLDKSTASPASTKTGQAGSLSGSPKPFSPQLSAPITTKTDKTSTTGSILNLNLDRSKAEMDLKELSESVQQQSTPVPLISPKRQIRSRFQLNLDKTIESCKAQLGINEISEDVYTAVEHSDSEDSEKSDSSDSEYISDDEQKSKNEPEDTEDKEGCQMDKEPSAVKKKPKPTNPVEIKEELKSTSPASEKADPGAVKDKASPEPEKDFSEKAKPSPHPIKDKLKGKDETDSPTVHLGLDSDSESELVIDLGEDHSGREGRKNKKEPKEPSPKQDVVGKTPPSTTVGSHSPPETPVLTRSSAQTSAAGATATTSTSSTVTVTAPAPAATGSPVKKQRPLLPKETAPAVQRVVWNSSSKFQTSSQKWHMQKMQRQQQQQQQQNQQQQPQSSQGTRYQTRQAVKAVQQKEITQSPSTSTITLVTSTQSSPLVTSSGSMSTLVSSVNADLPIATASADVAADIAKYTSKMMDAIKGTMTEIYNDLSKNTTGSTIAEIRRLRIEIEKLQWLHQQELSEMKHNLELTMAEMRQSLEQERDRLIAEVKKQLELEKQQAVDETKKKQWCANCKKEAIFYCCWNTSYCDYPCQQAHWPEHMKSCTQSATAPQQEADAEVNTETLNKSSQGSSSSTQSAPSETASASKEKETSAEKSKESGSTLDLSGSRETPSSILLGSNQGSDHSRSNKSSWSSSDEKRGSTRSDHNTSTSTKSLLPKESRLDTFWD
# Chain of UniProt Q9NQW7 (Q9NQW7 whole entry, looked up): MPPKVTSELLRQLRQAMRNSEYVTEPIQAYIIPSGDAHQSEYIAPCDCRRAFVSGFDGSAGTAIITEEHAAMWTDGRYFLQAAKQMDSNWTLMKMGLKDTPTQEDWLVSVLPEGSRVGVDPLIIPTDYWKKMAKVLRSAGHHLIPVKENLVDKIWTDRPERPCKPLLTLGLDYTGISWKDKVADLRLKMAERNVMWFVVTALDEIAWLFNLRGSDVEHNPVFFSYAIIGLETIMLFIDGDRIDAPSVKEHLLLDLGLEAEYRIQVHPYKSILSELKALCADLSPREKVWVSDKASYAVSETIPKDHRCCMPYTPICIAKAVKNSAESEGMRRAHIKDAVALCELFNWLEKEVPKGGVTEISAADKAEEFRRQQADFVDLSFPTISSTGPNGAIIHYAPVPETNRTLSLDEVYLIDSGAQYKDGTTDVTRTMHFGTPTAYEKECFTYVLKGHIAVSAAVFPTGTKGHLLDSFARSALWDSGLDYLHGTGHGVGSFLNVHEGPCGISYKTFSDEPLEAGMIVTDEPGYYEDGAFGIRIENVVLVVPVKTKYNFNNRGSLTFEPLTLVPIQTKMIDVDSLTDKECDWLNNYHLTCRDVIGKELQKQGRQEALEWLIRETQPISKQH
# Chain of UniProt Q96TA2 (Q96TA2 whole entry, looked up): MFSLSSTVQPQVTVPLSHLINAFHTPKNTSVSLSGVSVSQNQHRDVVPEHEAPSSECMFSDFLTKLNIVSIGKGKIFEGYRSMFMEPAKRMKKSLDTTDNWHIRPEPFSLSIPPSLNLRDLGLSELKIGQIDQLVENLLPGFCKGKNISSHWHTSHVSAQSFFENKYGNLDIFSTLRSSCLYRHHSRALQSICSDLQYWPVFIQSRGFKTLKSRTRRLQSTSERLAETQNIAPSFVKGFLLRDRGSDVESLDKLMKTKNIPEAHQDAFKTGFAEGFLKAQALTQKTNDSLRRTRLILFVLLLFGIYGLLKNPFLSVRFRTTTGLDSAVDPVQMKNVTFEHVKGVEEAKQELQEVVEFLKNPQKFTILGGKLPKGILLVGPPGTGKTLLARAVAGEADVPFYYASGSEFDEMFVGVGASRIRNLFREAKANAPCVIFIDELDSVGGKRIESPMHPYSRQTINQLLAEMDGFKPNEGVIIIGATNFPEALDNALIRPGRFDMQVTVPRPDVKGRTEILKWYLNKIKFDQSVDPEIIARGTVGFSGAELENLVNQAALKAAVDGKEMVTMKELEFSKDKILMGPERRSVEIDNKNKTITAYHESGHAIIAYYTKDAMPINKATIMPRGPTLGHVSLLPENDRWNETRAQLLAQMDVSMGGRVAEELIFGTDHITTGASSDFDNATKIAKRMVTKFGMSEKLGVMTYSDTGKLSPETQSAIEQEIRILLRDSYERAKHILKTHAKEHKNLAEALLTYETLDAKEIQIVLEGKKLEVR
# Chain of UniProt P22695 (P22695 whole entry, looked up): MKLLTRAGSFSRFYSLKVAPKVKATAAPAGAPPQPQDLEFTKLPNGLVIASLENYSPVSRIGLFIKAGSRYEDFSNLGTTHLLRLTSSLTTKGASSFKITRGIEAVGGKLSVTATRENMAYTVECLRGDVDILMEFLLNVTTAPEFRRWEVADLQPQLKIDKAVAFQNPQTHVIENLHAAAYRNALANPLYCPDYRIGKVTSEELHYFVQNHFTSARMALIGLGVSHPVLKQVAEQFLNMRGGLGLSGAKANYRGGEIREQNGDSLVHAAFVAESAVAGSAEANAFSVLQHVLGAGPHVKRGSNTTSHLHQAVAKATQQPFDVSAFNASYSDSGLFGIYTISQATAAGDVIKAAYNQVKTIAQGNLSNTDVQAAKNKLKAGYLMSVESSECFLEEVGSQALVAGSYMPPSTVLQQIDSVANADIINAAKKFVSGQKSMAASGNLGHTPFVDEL
# Chain of UniProt Q9UKW4 (Q9UKW4 whole entry, looked up): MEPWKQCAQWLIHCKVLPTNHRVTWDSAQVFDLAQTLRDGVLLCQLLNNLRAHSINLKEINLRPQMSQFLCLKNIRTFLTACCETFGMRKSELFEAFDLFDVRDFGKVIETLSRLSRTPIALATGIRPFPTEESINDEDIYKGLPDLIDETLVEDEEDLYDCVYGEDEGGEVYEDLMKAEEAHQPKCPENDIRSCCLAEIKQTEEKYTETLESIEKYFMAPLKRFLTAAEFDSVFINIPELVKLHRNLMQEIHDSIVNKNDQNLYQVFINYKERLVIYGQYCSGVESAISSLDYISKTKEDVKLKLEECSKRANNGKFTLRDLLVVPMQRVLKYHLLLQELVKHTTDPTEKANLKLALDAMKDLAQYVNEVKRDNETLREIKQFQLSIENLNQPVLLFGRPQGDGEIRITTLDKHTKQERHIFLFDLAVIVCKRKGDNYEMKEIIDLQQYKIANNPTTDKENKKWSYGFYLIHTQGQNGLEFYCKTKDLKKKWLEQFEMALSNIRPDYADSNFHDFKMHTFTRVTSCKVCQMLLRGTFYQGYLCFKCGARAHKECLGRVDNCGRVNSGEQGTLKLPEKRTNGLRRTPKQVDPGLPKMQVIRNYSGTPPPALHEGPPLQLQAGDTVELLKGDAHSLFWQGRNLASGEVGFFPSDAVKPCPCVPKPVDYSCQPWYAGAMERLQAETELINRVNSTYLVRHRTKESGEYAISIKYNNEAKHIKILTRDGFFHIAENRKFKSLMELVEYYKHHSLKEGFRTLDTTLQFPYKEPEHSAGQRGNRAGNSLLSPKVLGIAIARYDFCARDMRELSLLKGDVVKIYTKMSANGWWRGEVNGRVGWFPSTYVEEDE
# Chain of UniProt Q9Y4E5 (Q9Y4E5 whole entry, looked up): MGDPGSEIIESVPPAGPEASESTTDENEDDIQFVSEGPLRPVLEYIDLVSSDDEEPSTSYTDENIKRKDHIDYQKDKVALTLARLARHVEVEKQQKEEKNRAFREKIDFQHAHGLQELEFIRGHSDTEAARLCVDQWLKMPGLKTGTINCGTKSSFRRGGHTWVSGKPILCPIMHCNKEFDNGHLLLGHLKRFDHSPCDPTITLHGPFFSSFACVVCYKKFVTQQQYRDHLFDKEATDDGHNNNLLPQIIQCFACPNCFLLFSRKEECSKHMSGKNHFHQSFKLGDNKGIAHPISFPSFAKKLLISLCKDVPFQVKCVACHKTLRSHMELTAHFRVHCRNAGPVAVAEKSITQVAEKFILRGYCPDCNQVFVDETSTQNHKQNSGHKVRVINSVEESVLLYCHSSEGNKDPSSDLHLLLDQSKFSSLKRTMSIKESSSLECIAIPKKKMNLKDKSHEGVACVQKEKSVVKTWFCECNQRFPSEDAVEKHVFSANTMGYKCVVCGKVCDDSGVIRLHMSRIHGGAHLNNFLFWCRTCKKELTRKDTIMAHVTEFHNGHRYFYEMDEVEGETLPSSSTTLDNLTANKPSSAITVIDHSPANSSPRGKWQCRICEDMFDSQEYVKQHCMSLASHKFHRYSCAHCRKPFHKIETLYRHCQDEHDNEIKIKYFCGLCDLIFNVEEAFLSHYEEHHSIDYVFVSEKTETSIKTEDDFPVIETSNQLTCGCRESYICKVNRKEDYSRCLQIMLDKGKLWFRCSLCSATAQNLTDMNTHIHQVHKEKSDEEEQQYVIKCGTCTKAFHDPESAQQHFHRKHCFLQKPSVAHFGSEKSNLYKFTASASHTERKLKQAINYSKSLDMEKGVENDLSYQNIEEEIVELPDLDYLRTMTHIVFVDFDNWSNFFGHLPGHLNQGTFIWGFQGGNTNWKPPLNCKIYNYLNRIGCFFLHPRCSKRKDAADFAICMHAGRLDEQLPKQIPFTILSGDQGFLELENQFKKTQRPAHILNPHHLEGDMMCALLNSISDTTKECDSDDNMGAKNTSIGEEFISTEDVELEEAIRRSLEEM
Target,log2 fold change [1],log2 fold change [2],log2 fold change [3],log2 fold change [4],log2 fold change [5],log2 fold change [6],log2 fold change [7],log2 fold change [8],log2 fold change [9],log2 fold change [10],log2 fold change [11],log2 fold change [12],log2 fold change [13],log2 fold change [14],log2 fold change [15],log2 fold change [16],log2 fold change [17],log2 fold change [18],log2 fold change [19],log2 fold change [20]
VAV1 (UniProt P15498),0.032,-0.017,0.022,-0.041,-0.002,-0.041,-0.114,0.035,-0.011,-0.021,0.005,-0.117,-0.028,0.018,0.007,-0.026,0.025,-0.006,-0.044,0.024
ZMYND8 isoform 19 (UniProt Q9ULU4),0.061,0.071,0.012,0.016,-0.025,-0.015,-0.127,0.037,-0.01,0.019,0,-0.091,0.017,0.104,-0.052,-0.002,0.065,0.022,-0.046,-0.023
YME1L1 (UniProt Q96TA2),0.01,0.011,0.036,-0.008,-0.02,0.035,0.181,-0.088,0.037,0.055,0.018,0.048,0.011,0.018,-0.061,0.05,-0.301 (active),-0.016,0.028,0.042
UTP18 (UniProt Q9Y5J1),-0.011,0.067,-0.036,0.057,-0.069,0.024,-0.004,-0.042,0.031,0.012,0.009,-0.05,0.075,-0.086,-0.049,-0.028,0.006,-0.032,-0.05,-0.046
YLPM1 (UniProt P49750),0.062,0.005,0.032,0.069,-0.019,-0.018,0.165,-0.085,0.033,0.012,0.061,-0.041,0.01,0.041,0.131,0.049,-0.09,-0.033,0,-0.086
UQCRC2 (UniProt P22695),-0.016,0.01,-0.018,0.026,0.01,-0.015,0.034,-0.003,0.002,-0.02,-0.005,0.035,-0.013,0.014,0.01,-0.001,-0.013,0.022,0.024,-0.013
VPS13C (UniProt Q709C8),0.018,0.028,0.12,0.112,-0.017,-0.01,0,0.02,0.028,0.026,0.008,0.034,0.002,0.014,0.023,0.192,-0.131,0.111,0.157,0.131
XPNPEP1 isoform 3 (UniProt Q9NQW7),0.001,0.015,0.008,-0.044,-0.054,0.014,-0.022,0.019,-0.001,-0.016,-0.018,0.011,0.029,-0.001,-0.045,0.001,0.613 (active),-0.002,0.002,0.002
YWHAQ (UniProt P27348),-0.029,0.009,-0.023,0.025,0.023,-0.003,0.625 (active),-0.092,-0.012,-0.047,0.16,-0.021,-0.006,0,0.023,-0.025,-0.045,-0.014,0.008,-0.06
WDR41 (UniProt Q9HAD4),-0.018,0.036,-0.07,0.089,0.005,0.053,-0.032,0.053,0.017,0.043,-0.061,-0.14,0.021,-0.044,0.017,0.081,-0.121,0.033,-0.047,0.083
WDR36 (UniProt Q8NI36),0.014,0.018,0.011,-0.058,-0.022,0.034,0.012,-0.076,-0.015,0.044,0.021,-0.102,0.028,-0.018,-0.062,-0.025,0.134,0.008,0.004,-0.03
VAV3 isoform 4 (UniProt Q9UKW4),0.059,-0.004,0.049,-0.001,-0.017,-0.291,-0.512,0.177,-0.15,0.001,-0.305,-0.202,0.032,-0.295,0.053,0,0.049,-0.004,0.054,0.036
ZBTB33 (UniProt Q86T24),0.01,-0.017,-0.199,-0.002,-0.673 (active),0,0.034,-0.008,0.033,0.015,-0.028,-0.005,-0.178,-0.062,0.119,0.018,-0.004,-0.059,-0.307,0.086
ZMYM4 (UniProt Q5VZL5),0.008,0.003,0.126,0.013,0.041,0.033,0.013,0.029,0.023,0.043,-0.071,-0.089,-0.015,0.096,0.188,0.063,0.016,-0.004,0.004,0.047
UPF3B (UniProt Q9BZI7),0.027,0.01,-0.006,0.026,0.004,-0.019,-0.231 (active),0.031,0.005,-0.019,-0.105,-0.001,0.023,-0.015,0.011,0.011,0.049,0.021,-0.021,-0.038
ZNF451 (UniProt Q9Y4E5),-0.013,0.02,0.019,0.066,-0.063,-0.022,-0.047,-0.048,0.039,0.002,-0.011,-0.121,0.027,0,-0.014,-0.03,0.07,0.008,-0.012,-0.009
